A selection: hits, their analogues and other compounds. The true share with any hit is near 2%.
Neddylation inh – inhibitors of human cullin neddylation | TR-FRET cullin neddylation, biochemical | P61081+Q13564 | inhibition, % at 25 µM | 0.58% of 360,000 active | AID 651699; in the data active means inhibition above about 36%
NadD block – NadD (S. aureus) enzyme inhibition. inhibition, % at 20 µM. purified NadD enzyme, colorimetric absorbance read-out. 0.78% of 360,000 active. AID 602399; in the data active means inhibition above about 26%
DAGLB inhibitor – diacylglycerol lipase beta (human) inhibition; 0.059% of 340,000 active; Q8NCG7; AID 504411; inhibition, % at 5.17 µM; HEK293T DAGLB membrane lysate, EnzChek fluorogenic substrate; in the data active means inhibition above about 34%;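 further: 0% = enzyme with vehicle and 100% = wells lacking enzyme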
Target sequence (Q8NCG7 whole entry, looked up): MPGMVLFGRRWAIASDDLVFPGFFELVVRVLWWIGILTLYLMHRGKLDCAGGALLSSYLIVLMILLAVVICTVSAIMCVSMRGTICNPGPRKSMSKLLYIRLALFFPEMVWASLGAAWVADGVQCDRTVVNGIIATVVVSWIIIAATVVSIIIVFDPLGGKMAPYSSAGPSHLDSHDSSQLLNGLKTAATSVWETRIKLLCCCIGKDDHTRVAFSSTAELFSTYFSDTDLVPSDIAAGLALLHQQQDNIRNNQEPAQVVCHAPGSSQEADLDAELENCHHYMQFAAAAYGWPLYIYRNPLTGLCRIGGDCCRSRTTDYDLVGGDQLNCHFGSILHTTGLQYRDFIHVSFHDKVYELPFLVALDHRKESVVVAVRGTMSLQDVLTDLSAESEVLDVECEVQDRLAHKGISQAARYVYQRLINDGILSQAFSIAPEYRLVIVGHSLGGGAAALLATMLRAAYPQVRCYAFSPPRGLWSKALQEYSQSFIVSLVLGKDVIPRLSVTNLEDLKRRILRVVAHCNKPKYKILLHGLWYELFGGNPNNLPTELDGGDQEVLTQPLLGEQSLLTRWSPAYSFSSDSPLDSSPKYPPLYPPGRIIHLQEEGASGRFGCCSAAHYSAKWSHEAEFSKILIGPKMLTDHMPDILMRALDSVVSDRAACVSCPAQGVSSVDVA
ARNT-TACC3 inh – disruptors of human ARNT/TACC3 interaction; Q9Y6A5; AlphaScreen His-ARNT PAS-B/GST-TACC3 binding, luminescence; TACC3 fragment carries E629A point mutation; AID 623870; 0.66% of 390,000 active; inhibition, % at 9.99 µM;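 active means mean inhibition of replicates at least 50% and at least half of replicates each reaching 50%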;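 further: 0% = complete ARNT plus TACC3 wells and 100% = ARNT alone without TACC3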
HGIII-sPLA2 inh – Blocks human group III sPLA2 activity; Q9NZ20; QFRET BODIPY PC-A2 liposome hydrolysis, fluorescence; inhibition, % at 12.2 µM; 0.56% of 370,000 active; AID 743126;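 active means inhibition above mean plus 3 SD of compounds lying within the high and low control bounds, cut at about 19% in these data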;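 further: 0% = median of test compound wells and 100% = no enzyme DMSO wells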
Neddyl conf – cullin neddylation inhibition, confirmation; shares compounds with Neddylation inh; 13% of 1,800 active; calls only at 25 µM; TR-FRET cullin neddylation biochemical assay; in the data active means inhibition above about 40%;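 further: neddylation substrate is the cullin 1 ring ligase complex with SKP2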
Starred values were filed as active, the others as inactive; i = inactive; / = not tested or not shown; + = active, no number; ! = a repeat was not active.

SMILES	Neddylation inh	NadD block	DAGLB inhibitor	ARNT-TACC3 inh	HGIII-sPLA2 inh	Neddyl conf
C[C@@H]1CN([C@@H](C)CO)S(=O)(=O)c2ccc(C#CC3CC3)cc2O[C@@H]1CN(C)C	/	/	/	0.9	/	/
O=C(/C=C/c1cc[n+](CC(=O)c2ccc3cccc4c3c2CC4)cc1)c1ccc2cccc3c2c1CC3	2.1	83.4*	21.3	0.0	/	/
CCCCn1nc(C(=O)Nc2ccc(-n3cnnn3)cc2)c2ccccc2c1=O	45.0*	-9.3	1.5	0.3	8.3	i
Cc1ncc(C(=O)O)c(C(=O)O)c1N	40.5*	-5.1	-2.5	-6.8	-0.6	/
Cc1ccc(Oc2ccc(S(=O)(=O)N3CCOCC3)cc2C(N)=O)c(-n2nc3ccccc3n2)c1	37.6*	2.8	-0.6	10.1	1.0	/
CCc1ccc(S(=O)(=O)Nc2cc(SCC(=O)O)c(O)c3ccccc23)cc1	-23.4	11.5	-4.7	/	-0.2	/
CCOc1ccc(/C=N/Nc2cc(N3CCOCC3)ncn2)c(O)c1	-0.6	-4.1	7.0	/	10.0	/
C[C@@H]1CN([C@H](C)CO)C(=O)c2cc(C#CC3CCCCC3)cnc2O[C@@H]1CN(C)S(C)(=O)=O	/	/	/	0.8	/	/
Cc1n[nH]c(=O)nc1N/N=C/c1ccco1	-9.6	-1.5	0.7	53.0*	1.3	/
O=C(O)CSCc1cn2cc(Cl)ccc2n1	3.8	-3.5	-0.6	-6.4	5.2	/
Nc1c(C(=O)Nc2ccc3c(c2)OCCO3)nnn1Cc1cccc(F)c1	40.3*	-4.8	0.8	-24.6	-1.6	i
O=C(O)COc1ccccc1/C=C1\SC(=S)N(/N=C/c2ccccc2O)C1=O	-10.2	9.5	2.2	70.1*	18.4	/
Cc1ccc(C(=O)N/C(=C\c2cccs2)c2nc3ccccc3[nH]2)cc1	45.4*	5.0	0.0	-2.6	-8.3	/
CCOc1ccc(S(=O)(=O)Nc2cc(SCC(=O)O)c(O)c3ccccc23)cc1	-44.2	8.7	-6.2	/	-7.8	/
C/C=C/c1cnc2c(c1)C(=O)N([C@H](C)CO)C[C@@H](C)[C@@H](CN(C)C(=O)Nc1ccc(F)cc1)O2	/	/	/	-9.6	/	/
COc1cc2c(cc1OC)/C(=C/C(=O)c1ccc(C)cc1)NCC2	42.7*	-0.9	-5.3	10.1	6.0	i
Cc1cc2n(n1)C(c1ccc(O)cc1)Nc1ccccc1-2 (configuration not stated)	42.3*	3.8	-3.2	31.8	7.6	i
Clc1ccc(-c2ccc(CNCc3ccccn3)o2)cc1	-7.4	2.1	-2.5	72.7*	-0.4	/
NC(=O)CSc1nnc2ccc(-c3ccc(Cl)cc3)nn12	42.1*	-1.1	-4.3	-1.4	5.4	i
CCN(C(=O)COC(=O)c1oc2ccc(OC)cc2c1C)C1CCCCC1	51.8*	-0.9	-3.7	-4.3	2.0	/
CCCC(=O)Nc1ccc2c(c1)C(=O)N(C)C[C@H](OC)[C@H](C)CN(C(=O)c1ccncc1)[C@H](C)CO2	/	/	/	-3.5	/	/
CCCn1c(C)cc(/C=C(\C#N)C(=O)OCC(=O)Nc2cccc(S(N)(=O)=O)c2)c1C	63.3*	17.2	-0.8	-1.7	-16.2	i
CCCCCCC(=O)Nc1nc(C)c(-c2csc(Nc3ccccc3OC)n2)s1	-1.8	19.2	-6.8	-8.8	-9.3	/
COc1cccc(-c2ccc3n(c2=O)C[C@H]2[C@H](CO)[C@@H](C(=O)N(C)C)N(C(=O)C4CCC4)[C@@H]32)c1	/	/	/	-4.1	/	/
Cc1cc(C)n2nc3ccccc3c2n1	41.5*	1.0	-0.1	-6.1	4.8	i
SMILES	Neddylation inh	NadD block	DAGLB inhibitor	ARNT-TACC3 inh	HGIII-sPLA2 inh	Neddyl conf
O=C(C[C@@H]1C[C@@H]2c3cc(NS(=O)(=O)c4ccc(F)cc4)ccc3O[C@@H]2[C@H](CO)O1)NCc1ccc(-c2ccccc2)cc1	/	/	/	15.0	/	/
CCOc1ccc2[nH]c(=O)c(CN(CCCN3CCOCC3)Cc3nnnn3Cc3ccc(OC)cc3)cc2c1	39.5*	-1.7	1.8	-3.0	-12.3	i
Cc1[nH]c2ccccc2c1C(=O)C(C)OC(=O)c1ccccc1NCCO (configuration not stated)	54.4*	2.0	-2.9	-12.4	-19.0	/
O=C(CSc1nnc2ccc(-c3ccccc3)nn12)NCC1CCCO1 (configuration not stated)	41.6*	-0.2	-4.0	-1.4	3.8	+
O=C(O)/C=C/c1ccc(S(=O)(=O)Nc2ccccc2C(=O)Nc2ccc(F)cc2)cc1	-4.4	-8.6	0.5	46.8*	0.4	/
CCCC#Cc1cnc2c(c1)C(=O)N([C@@H](C)CO)C[C@@H](C)[C@H](CN(C)Cc1ccccc1)O2	/	/	/	-7.7	/	/
C[C@@H]1CN([C@H](C)CO)C(=O)c2cccc(NC(=O)C3CC3)c2O[C@@H]1CN(C)CC1CCCCC1	/	/	/	1.1	/	/
CCC1C(=O)n2nc(-c3ccccc3)cc2N=C1C (configuration not stated)	48.8*	0.0	-3.7	-9.6	0.6	i
Cc1cccc(S(=O)(=O)N2C[C@H]3[C@@H](c4ccccc42)[C@H](CO)N3Cc2ccccn2)c1	/	/	/	19.8*	/	/
S=c1[nH]nc(-c2cc(-c3ccccc3)n[nH]2)n1/N=C/c1c(Cl)cccc1Cl	48.8*	26.4	12.4	-4.5	11.3	i
COc1ccc(/C=N/NC(=O)c2ccc(CSc3nc(C)cc(C)n3)cc2)cc1O	12.6	9.4	-0.6	-5.0	-27.9	/
COCC#Cc1cnc2c(c1)C(=O)N([C@H](C)CO)C[C@H](C)[C@@H](CN(C)Cc1ccccc1F)O2	/	/	/	7.8	/	/
COc1ccc(Cl)cc1NC(=O)Cn1nnc(C(=O)NCc2ccc3c(c2)OCO3)c1N	69.3*	0.5	0.4	-1.8	-6.2	i
CS(=O)(=O)c1ccccc1-c1nc(-c2ccc(C(F)(F)F)cc2)no1	1.0	0.9	-6.6	-9.1	-5.2	/
O=C(C[C@H]1CC[C@@H](NC(=O)c2ccc3c(c2)OCO3)[C@@H](CO)O1)NCc1ccc(Cl)cc1	/	/	/	-5.5	/	/
CC(Nc1cccc2ccccc12)C(=O)N/N=C/c1ccc([N+](=O)[O-])cc1 (configuration not stated)	-48.6	13.8	-0.6	2.8	6.8	/
COc1cc2[nH]c(=S)nc(NCc3ccc(C)cc3)c2cc1OC	-213.2	-3.6	0.9	30.7	5.5	/
C[C@H](CO)N1C[C@H](C)[C@@H](CN(C)C(=O)C2CCCCC2)Oc2cc(-c3ccc(C(=O)N(C)C)cc3)ccc2S1(=O)=O	/	/	/	16.4	/	/
CC(NC(=O)c1cccc(N(C)C)c1)c1ccc(-n2ccnc2)cc1 (configuration not stated)	41.1*	-1.7	-2.6	/	-1.3	i
Cc1ccc(S(=O)(=O)Nc2nc3ccccc3nc2NCC2CCCO2)cc1 (configuration not stated)	40.0*	-2.3	-2.6	-15.0	-13.2	i
